From PubChem BioAssay (NCATS)
Results filed as inconclusive are left out. Active and inactive are the calls of the source. Unless noted, calls come from the whole dose curve; as a rule, active = well fitted curve in the direction sought with a large enough effect; inconclusive = small, poorly fitted or top-dose-only effect, or another doubt; inactive = no such curve, though single readings can be large; an effect the other way counts as inactive or inconclusive.

Experiments:
[1] = target: Lysosomal acid glucosylceramidase (Homo sapiens) (UniProt P04062); test: Glucocerebrosidase-p2 (AID 348; in the data active = potency below about 10 µM; note: potency is the fitted concentration of half-maximal effect); conditions: purified GBA, blue fluorogenic substrate, 40 min
Sequence of Lysosomal acid glucosylceramidase (Homo sapiens) (P04062 whole entry, looked up): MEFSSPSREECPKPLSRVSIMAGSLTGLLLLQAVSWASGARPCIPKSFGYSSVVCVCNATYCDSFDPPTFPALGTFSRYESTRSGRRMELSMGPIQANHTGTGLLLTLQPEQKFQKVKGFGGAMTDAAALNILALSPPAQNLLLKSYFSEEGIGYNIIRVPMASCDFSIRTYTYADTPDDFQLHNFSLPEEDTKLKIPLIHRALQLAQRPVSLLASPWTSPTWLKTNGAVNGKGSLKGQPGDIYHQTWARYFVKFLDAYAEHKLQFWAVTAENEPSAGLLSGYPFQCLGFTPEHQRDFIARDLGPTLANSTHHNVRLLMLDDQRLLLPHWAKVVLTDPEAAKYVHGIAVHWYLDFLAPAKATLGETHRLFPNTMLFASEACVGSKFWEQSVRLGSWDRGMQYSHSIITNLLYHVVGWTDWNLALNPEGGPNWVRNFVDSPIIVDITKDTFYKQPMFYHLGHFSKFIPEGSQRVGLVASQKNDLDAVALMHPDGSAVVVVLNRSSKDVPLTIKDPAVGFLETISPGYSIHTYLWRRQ
Outline: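 Normal human glucocerebrosidase (0.2 nM) with blue fluorogenic substrate (80 uM final) in citrate/phosphate pH 5.9 with 10mM sodium taurocholate, 0.01% tween-20; 40 min RT, NaOH/glycine stop; fluorescence Ex 365/Em 440; AC50 from a titration from 0.6 nM upwards.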

[2] = AP1 Signaling Pathway (AID 357; active = well fitted curve in either direction with a large enough effect, not every such curve was filed as active;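 note: ME-180 reporter cells stimulated with EGF at its EC50 level; % is set by controls: 0 for no effect and ±100 for the full control effect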); conditions: ME-180 AP-1-bla reporter, EGF-induced, beta-lactamase ratio, 5 h; at 7.69 µM (top of the series) unless noted
Outline: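 Modulation of EGF-driven AP-1 transcription was assessed with a beta-lactamase reporter in ME-180 cells. Compound and EC50 EGF were co-incubated 5 hours at 37 °C before 2.5-hour CCF4 loading at room temperature and dual-emission reading.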

[3] = target: Cytochrome P450 1A2 (Homo sapiens) (UniProt P05177); test: p450-cyp1a2 (AID 410; calls by dose curve; note: potency is the fitted concentration of half-maximal effect;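 for activity change, negative = inhibition: -100% = full effect of reference inhibitor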); conditions: recombinant CYP1A2, luciferin-ME demethylation, luminescence; series mostly up to 57 µM
Sequence of Cytochrome P450 1A2 (Homo sapiens) (P05177 whole entry, looked up): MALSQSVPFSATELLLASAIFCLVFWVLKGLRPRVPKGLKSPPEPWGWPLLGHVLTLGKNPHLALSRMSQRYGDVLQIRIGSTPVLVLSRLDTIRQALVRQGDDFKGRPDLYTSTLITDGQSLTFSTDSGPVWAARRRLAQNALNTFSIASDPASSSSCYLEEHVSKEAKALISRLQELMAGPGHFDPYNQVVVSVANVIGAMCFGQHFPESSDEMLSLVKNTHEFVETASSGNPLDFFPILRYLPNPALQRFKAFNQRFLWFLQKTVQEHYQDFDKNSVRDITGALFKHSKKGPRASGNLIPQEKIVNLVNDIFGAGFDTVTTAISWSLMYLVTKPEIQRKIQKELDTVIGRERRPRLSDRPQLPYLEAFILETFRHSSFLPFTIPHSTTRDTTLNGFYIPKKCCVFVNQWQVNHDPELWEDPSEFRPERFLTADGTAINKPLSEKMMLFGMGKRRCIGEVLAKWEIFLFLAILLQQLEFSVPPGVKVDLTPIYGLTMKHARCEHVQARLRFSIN
Outline: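 Luminescent demethylation readout: Luciferin-ME (100uM, equal to Km) turned over by 20nM CYP1A2 for 60 min at room temperature after NADPH regeneration addition, following 10 min compound preincubation. Normalization used 57 uM furafylline as full inhibition.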

[4] = NFAT Signaling Pathway (AID 444; active = well fitted curve in either direction with a large enough effect, not every such curve was filed as active;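 note: carbachol stimulus at about its EC50 of 1 µM final; % is set by controls: 0 for no effect and ±100 for the full control effect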); conditions: Jurkat NFAT-bla M1, carbachol, beta-lactamase ratio, 5 h; at 7.69 µM (top of the series) unless noted
Outline: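 Jurkat cells with NFAT-driven β-lactamase reporter and co-expressed M1 receptor, stimulated with carbachol (final 1 uM, ~EC50), compound titration, 5 h at 37 °C. CCF4 loaded 1 h at RT; 460/530 nm ratio gave %activity and AC50.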

[5] = Stat Signaling Pathway (AID 446; active = well fitted curve in either direction with a large enough effect, not every such curve was filed as active;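 note: ME-180 cervical cancer cells given 40 pM IL-6 alongside compound; SIE-controlled beta-lactamase reporter measured as 460/530 nm FRET emission ratio; % is set by controls: 0 for no effect and ±100 for the full control effect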); conditions: ME-180 (cervical carcinoma) SIE beta-lactamase reporter, IL-6 stimulated, 5 h; at 7.69 µM (top of the series) unless noted
Outline: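 Normalization used AC90 stimulation (300 pM IL-6) and AC90 inhibition (125 nM pan-JAK inhibitor at 40 pM IL-6). The underlying signal is SIE-driven beta-lactamase in ME-180 cells after 5 h IL-6 exposure with compound.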

[6] = target: Glucocorticoid receptor (Homo sapiens) (UniProt P04150); test: GR-GFP Redistribution (AID 450;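 active = compounds whose dose series gives a full or clear partial fitted curve of increased nuclear translocation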; note: potency is the fitted concentration of half-maximal effect); conditions: U2OS GR-GFP nuclear translocation, laser cytometry, 2 h
Sequence of Glucocorticoid receptor (Homo sapiens) (P04150 whole entry, looked up, the tested form may be a part): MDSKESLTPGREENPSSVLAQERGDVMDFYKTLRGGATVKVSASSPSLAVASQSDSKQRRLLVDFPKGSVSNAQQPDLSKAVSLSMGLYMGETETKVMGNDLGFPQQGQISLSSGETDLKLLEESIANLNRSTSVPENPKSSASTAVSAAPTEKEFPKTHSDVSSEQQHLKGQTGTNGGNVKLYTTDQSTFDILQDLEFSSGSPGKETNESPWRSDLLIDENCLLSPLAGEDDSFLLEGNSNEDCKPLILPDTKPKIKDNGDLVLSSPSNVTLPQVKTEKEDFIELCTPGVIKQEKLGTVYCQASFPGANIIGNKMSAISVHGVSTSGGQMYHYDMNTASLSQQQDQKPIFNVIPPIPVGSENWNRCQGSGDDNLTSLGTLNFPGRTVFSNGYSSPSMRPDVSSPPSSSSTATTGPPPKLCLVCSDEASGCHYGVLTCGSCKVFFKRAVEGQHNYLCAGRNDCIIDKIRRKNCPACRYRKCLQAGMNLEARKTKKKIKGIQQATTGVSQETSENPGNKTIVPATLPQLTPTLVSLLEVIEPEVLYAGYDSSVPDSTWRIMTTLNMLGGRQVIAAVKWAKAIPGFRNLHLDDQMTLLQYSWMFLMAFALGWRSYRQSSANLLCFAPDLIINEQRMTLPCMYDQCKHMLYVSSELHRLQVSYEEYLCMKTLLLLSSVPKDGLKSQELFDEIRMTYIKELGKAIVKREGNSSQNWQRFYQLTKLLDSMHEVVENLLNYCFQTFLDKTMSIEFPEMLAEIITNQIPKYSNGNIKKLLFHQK

[7] = target: Glucocorticoid receptor (Homo sapiens) (UniProt P04150); test: GR-EFC Redistribution (AID 451; calls by dose curve; note: potency is the fitted concentration of half-maximal effect); conditions: CHO-K1 GR-EFC translocation, beta-gal luminescence, 2 h
Outline: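 CHO-K1 cells expressing nuclear EA and GR-ED fragments of b-gal; compounds titrated up to 46 uM final, 2 h at 37 C. GR nuclear translocation read as complemented b-gal luminescence after 1 h RT detection.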

[8] = target: Mitogen-activated protein kinase 10 (Mus musculus) (UniProt Q61831); test: JNK3 AlphaScreen Assay (AID 530; active = well fitted curve in either direction with a large enough effect, not every such curve was filed as active;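 note: kinase came from lysate of stimulated human HepG2 cells; signal reports phosphorylation of biotinylated GST-cJun 1-79 at Ser73 with 10 µM ATP; % is set by controls: 0 for no effect and ±100 for the full control effect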); conditions: JNK3 lysate, c-Jun phosphorylation; series mostly up to 57.1 µM
Outline: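 Activity was read by AlphaScreen after JNK3-containing HepG2 lysate (cytokine pre-activated) phosphorylated biotinylated GST-cJun with 10 uM ATP at room temperature. Phospho-Ser73 cJun antibody with Protein-A acceptor beads provided detection.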

[9] = target: 3',5'-cyclic-AMP phosphodiesterase 4B (Homo sapiens) (UniProt Q07343); test: qHTS Assay for Inhibitors of PDE-IV (AID 607; active = well fitted activation curve with a large enough effect in the main read-out, with a control signal flat, not every such curve was filed as active; note: % of control where 0% means no effect); conditions: HEK293 ACTOne CNG channel cells, membrane potential fluorescence; series mostly up to 22.9 µM
Sequence of 3',5'-cyclic-AMP phosphodiesterase 4B (Homo sapiens) (Q07343 whole entry, looked up): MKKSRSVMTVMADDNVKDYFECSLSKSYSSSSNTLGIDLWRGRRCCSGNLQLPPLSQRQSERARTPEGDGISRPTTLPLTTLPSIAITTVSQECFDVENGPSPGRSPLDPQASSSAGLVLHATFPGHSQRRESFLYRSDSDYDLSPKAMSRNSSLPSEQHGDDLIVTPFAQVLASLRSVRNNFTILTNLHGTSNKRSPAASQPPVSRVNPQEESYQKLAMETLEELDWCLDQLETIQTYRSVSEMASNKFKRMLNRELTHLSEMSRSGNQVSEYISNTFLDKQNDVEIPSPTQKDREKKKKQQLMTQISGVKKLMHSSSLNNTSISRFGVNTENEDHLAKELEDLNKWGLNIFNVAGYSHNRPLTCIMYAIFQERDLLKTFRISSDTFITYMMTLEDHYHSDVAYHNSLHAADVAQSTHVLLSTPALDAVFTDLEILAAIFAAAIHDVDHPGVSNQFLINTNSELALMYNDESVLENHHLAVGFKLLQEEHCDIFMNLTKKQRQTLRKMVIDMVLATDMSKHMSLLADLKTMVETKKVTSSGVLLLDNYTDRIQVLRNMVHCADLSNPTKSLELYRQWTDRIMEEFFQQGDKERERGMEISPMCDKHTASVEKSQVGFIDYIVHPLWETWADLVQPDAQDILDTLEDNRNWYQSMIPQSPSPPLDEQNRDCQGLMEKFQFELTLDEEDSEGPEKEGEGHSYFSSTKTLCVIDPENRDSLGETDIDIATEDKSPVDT
Outline: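 HEK293 ACTOne cells with CNG channel (1000/well), endogenous PDE4; membrane potential dye, compounds up to 22.9 uM final. Fluorescence Ex 535/Em 590; RO 20-1724 (100 uM final) as reference.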

[10] = qHTS Assay for Lipid Storage Modulators (AID 1519; calls by dose curve); conditions: Drosophila S3 cells, BODIPY lipid droplet/cell ratio, laser cytometry, cells loaded with oleic acid; for activity change, negative = inhibition: at 57.5 µM (top of the series)
Outline: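 Cells seeded at 5,000 per well were treated with compounds over a concentration series and loaded with oleic acid (400 uM, as added). Lipid droplet fluorescence (488 nm excitation, 500-530 nm channel) was read by laser-scanning cytometry and normalized to 20 uM Triacsin C.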

[11] = target: Dual specificity protein kinase CLK4 (Homo sapiens) (UniProt Q9HAZ1); test: qHTS Assay for Inhibitors of CDC-like Kinase 4 (Kinase-Glo Assay) (AID 1770); conditions: recombinant Clk4, Kinase-Glo ATP depletion luminescence; series mostly up to 66.7 µM; note: nearly all actives have a fitted effect of over 65% in size; note: potency is the fitted concentration of half-maximal effect
Sequence of Dual specificity protein kinase CLK4 (Homo sapiens) (Q9HAZ1 whole entry, looked up): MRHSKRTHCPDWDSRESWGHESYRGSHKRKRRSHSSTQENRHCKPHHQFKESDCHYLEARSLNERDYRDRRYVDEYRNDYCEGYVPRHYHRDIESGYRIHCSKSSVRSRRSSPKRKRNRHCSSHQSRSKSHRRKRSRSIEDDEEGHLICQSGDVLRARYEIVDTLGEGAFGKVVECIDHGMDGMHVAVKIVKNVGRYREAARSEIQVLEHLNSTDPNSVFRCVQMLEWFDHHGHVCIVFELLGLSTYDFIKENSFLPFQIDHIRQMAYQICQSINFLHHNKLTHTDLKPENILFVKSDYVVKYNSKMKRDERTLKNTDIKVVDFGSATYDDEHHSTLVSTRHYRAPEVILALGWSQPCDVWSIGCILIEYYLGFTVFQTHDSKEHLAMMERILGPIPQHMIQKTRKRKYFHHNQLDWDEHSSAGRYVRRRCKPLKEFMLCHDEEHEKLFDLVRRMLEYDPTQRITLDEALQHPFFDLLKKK
Outline: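 Substrate mix (RS peptide 100 uM, ATP 1 uM) dispensed, compound pinned in, then Clk4 added to 25 nM final. Incubated 4.5 h at RT; Kinase-Glo reagent added, luminescence read after 5 min.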

[12] = target: Dual specificity protein kinase CLK4 (Homo sapiens) (UniProt Q9HAZ1); test: qHTS Assay for Inhibitors of CDC-like Kinase 4 (ADP-Glo Assay) (AID 1771); conditions: recombinant CLK4, ADP-Glo luminescence; series mostly up to 80 µM; note: nearly all actives have a fitted effect of over 70% in size; note: potency is the fitted concentration of half-maximal effect
Outline: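 ADP production was read by ADP-Glo luminescence after residual ATP depletion, following 1 h room-temperature reaction of 25 nM Clk4, 1 uM ATP and 100 uM RS peptide with MgCl2, EGTA, DTT and Triton X-100.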

[13] = target: Dual specificity protein kinase CLK4 (Homo sapiens) (UniProt Q9HAZ1); test: qHTS Assay for Inhibitors of CDC-like Kinase 4 (ADP-FP Assay) (AID 1795); conditions: Transcreener ADP fluorescence polarization; series mostly up to 50 µM; note: nearly all actives have a fitted effect of over 60% in size; note: potency is the fitted concentration of half-maximal effect
Outline: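 Clk4 6.25 nM; RS peptide 100 uM; ATP 1 uM; 25 mM Tris pH 7.5, 10 mM MgCl2; 1 h reaction. ADP detected via antibody/orange tracer FP displacement; TG003 positive control.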

[14] = target: Ubiquitin carboxyl-terminal hydrolase 1 (Homo sapiens) (UniProt O94782); test: Inhibitors of USP1/UAF1: Pilot qHTS (AID 504865); conditions: purified USP1/UAF1, Ub-rhodamine cleavage fluorescence; series mostly up to 54.9 µM;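 note: rhodamine fluorescence freed from ubiquitin-rhodamine substrate followed over time; top concentration of the series differs between compounds; % is set by controls: 0 for no effect and ±100 for the full control effect; nearly all actives have a fitted effect of over 35% in size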
Sequence of Ubiquitin carboxyl-terminal hydrolase 1 (Homo sapiens) (O94782 whole entry, looked up): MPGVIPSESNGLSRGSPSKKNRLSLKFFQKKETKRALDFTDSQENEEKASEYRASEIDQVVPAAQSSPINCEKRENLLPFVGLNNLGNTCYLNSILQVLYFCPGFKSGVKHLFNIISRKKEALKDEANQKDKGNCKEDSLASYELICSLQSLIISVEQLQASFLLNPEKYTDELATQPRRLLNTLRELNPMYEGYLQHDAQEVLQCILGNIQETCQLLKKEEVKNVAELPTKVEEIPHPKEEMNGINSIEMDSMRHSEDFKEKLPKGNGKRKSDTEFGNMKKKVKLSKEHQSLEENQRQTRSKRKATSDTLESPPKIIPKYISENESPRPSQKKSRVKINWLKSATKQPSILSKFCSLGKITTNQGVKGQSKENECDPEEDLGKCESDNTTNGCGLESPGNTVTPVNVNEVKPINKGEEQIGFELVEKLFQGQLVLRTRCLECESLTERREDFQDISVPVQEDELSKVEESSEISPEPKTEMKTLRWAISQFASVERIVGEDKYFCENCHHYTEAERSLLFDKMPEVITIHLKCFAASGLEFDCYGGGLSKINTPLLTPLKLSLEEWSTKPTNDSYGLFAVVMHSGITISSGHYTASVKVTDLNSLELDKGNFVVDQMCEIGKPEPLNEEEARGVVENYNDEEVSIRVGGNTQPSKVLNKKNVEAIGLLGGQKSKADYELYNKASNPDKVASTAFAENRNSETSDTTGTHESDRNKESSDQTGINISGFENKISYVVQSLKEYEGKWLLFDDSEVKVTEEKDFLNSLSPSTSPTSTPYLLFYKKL
Outline: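 In 50mM HEPES pH 7.8 containing 0.5mM EDTA, 1mM TCEP, 0.1 mg/ml BSA and 0.01% Tween-20, 1nM USP1/UAF1 is exposed to compound for 15 min, then Ub-Rho (150nM final) is added and fluorescence is read over time.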

[15] = target: Cytochrome P450 3A4 (Homo sapiens) (UniProt P08684); test: qHTS Assay for Activators of Cytochrome P450 3A4 (AID 885); conditions: recombinant CYP3A4, Luciferin-PPXE luminescence, 60 min; series mostly up to 57.1 µM; note: nearly all actives have a fitted effect of over 65% in size
Sequence of Cytochrome P450 3A4 (Homo sapiens) (P08684 whole entry, looked up): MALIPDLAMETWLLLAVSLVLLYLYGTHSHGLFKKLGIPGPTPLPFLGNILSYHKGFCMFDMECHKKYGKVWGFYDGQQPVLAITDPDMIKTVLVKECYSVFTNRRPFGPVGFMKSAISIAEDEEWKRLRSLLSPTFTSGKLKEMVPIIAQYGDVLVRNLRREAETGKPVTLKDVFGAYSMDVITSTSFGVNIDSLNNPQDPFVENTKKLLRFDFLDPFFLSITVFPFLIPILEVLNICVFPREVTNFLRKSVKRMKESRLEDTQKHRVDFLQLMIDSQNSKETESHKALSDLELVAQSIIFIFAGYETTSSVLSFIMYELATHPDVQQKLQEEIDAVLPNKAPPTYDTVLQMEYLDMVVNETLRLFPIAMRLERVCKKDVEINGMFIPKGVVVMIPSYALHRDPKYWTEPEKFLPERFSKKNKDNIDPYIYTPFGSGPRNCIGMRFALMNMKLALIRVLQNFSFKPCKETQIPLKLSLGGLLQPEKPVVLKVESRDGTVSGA
Outline: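 Human CYP3A4 dealkylates Luciferin-PPXE to luciferin, which luciferase detection converts to light. Substrate was at its KM (25uM), buffer 200mM KPO4, reaction 60 min at RT.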

[16] = Confirmation and Secondary Assay for Modulators of Hemoglobin Beta Chain Splicing at IVS2 654 locus (AID 910); conditions: HeLa EGFP-654 splicing reporter, GFP fluorescence, 48 h; series mostly up to 38.3 µM;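 note: HeLa cells stably carrying EGFP split by mutant beta-globin IVS2-654 intron; % of control where 0% means no effect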
Outline: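 HeLa cells stably expressing EGFP interrupted by β-globin IVS2-654 intron, seeded overnight in Opti-MEM/2% FCS, then treated 2 days at 37 °C. Restored splicing read as total peak GFP intensity per well by laser scanning cytometry (488 nm excitation, 500–520 nm emission); 500 nM antisense PNA as control.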

[17] = Confirmation and Secondary Assay for Modulators of Hemoglobin Beta Chain Splicing at IVS2 705 locus (AID 930); conditions: HeLa EGFP-705 splicing reporter, GFP fluorescence, 48 h; series mostly up to 38.3 µM;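 note: HeLa cells stably expressing the EGFP-705 splicing reporter; GFP fluorescence per well restored by corrected splicing of the IVS2-705 intron in EGFP; % of control where 0% means no effect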
Outline: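 HeLa IVS2-705 EGFP reporter cells, 500/well, compound 2 d at 37C; correct splicing yields fluorescent EGFP. Control: 500 nM antisense PNA. Read-out: total peak GFP intensity.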

[18] = measured here: cell count channel max response
[19] = measured here: lipid channel max response

CN1CCN(c2ncc3nc(-c4cccc(C#N)c4)c(=O)n(CCC#N)c3n2)CC1
-1.32%: max response [10, 18]
inactive: Potency [1] > 11.4 µM | activity change, negative = inhibition [2] -12.4% | Potency [3] | activity change, negative = inhibition [4] 17.8% | activity, negative = inhibition [5] 19.4% | Potency [6] > 9.22 µM | Potency [7] > 46 µM | Potency [8] | Potency [9] | activity change, negative = inhibition [10] 4.89% | Potency [11] | Potency [12] | Potency [13] | Potency [14]
1.31%: max response [10, 19]

CCOC(=O)c1c(C)cc(OC)cc1O
-5.56%: max response [10, 19]
3.28%: max response [10, 18]
inactive: Potency [15] | Potency [16] | outcome [17] | activity change, negative = inhibition [10] -10.6% | Potency [14]

CC#C[C@]1(O)CC[C@H]2C3CCC4=CC(=O)CCC4=C3[C@@H](c3ccc(N(C)C)cc3)C[C@@]21C (some centres not stated)
inactive: activity change, negative = inhibition [10] 0.852%
-13.1%: max response [10, 18]
-13.3%: max response [10, 19]

CN(C)C(=O)c1ccc(-c2ccc3ncnc(NCc4cccs4)c3c2)cc1
inactive: Potency [1] > 11.4 µM | activity change, negative = inhibition [2] -29.4% | activity change, negative = inhibition [4] 17.3% | activity, negative = inhibition [5] -7.67% | Potency [6] > 46 µM | Potency [7] > 46 µM | Potency [8] | Potency [15] | activity change, negative = inhibition [10] 6.27% | Potency [14]
active: Potency [3] 15.8 µM | Potency [11] 12.6 µM | Potency [12] 7.08 µM | Potency [13] 14.1 µM
12.3%: max response [10, 19]
5.7%: max response [10, 18]
